# Source: PubChem (National Center for Advancing Translational Sciences (NCATS))
# HCMV inh: inhibitors of human cytomegalovirus | HFF cells, HCMV-luciferase reporter, 72 h; stronger effect = lower value | activity change, negative = inhibition, % at 57.5 µM | 410,000 compounds, 4.5% hits | AID 1259415; in the data active = activity change below about -60%; inconclusive = no clear call, values can overlap the other calls; inactive = above about -39%; note: % is set by controls: 0 for no effect and ±100 for the full control effect
#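 Screen run at 2 compound doses on HFFs infected with reporter HCMV, MOI 1 PFU/cell. Luciferase activity from cell lysates at 72 h post infection gave inhibition relative to buffer-only and Salinomycin wells.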
# Marburg entry inh: blocks Marburg virus binding to or entry into cells. 300,000 compounds, 1.8% hits. Potency, µM (highest dose often 37.8 µM), inactives show at the top dose activity change, negative = inhibition, actives largely listed as inhibitors. Marburg virus pseudotyped entry inhibition, cell reporter; calls by dose curve; tested in HEK293 cells; note: potency is the fitted concentration of half-maximal effect; % is set by controls: 0 for no effect and ±100 for the full control effect
# LASV entry inh: Lassa virus entry inhibition. Lassa virus pseudotype entry inhibition, cell reporter. Potency, µM (doses to about 37.9 µM), for inactives: top-dose activity change, negative = inhibition, actives largely listed as inhibitors. AID 540256. 300,000 compounds, 1.2% hits; calls by dose curve; tested in HEK293 cells; note: potency is the fitted concentration of half-maximal effect; % is set by controls: 0 for no effect and ±100 for the full control effect; nearly all actives have a fitted effect of over 50% in size
# HCV inh: inhibitors of hepatitis C virus infection. Huh7.5.1 HCVcc-Cre infection, luciferase reporter, 44 h. Potency, µM (series often up to 41.8 µM), inactives show at the highest dose activity change, negative = inhibition, most hits filed as inhibitors. 340,000 compounds, 3.4% hits; active = well fitted inhibition curve with a large enough effect; inconclusive = small, poorly fitted or top-dose-only effect, or another doubt; inactive = no such curve, though single readings can be large or run the other way; note: potency is the fitted concentration of half-maximal effect; % is set by controls: 0 for no effect and ±100 for the full control effect
#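 Infectious HCV cell culture screen: compound-treated cells (1,000/well, pre-plated 4 h) are infected with HCVcc-Cre at roughly 0.5 moi and grown 44 h. Infection is quantified by luciferase signal after 15 min substrate incubation at room temperature.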
# SARS PLP yeast: inhibitors of SARS-CoV papain-like protease in yeast; S. cerevisiae expressing SARS-CoV PLpro, growth rescue; Potency, µM (doses to about 32.9 µM), for inactives: at the highest dose activity, positive = growth rescue, hits mostly activators; 330,000 compounds, 0.19% hits; AID 485353; calls by dose curve; note: potency is the fitted concentration of half-maximal effect; 0% is about no effect; nearly all actives have a fitted effect of over 55% in size
# FMDV inh: foot and mouth disease virus antiviral activity; 410,000 compounds, 1.2% hits; Potency, µM (highest dose often 57.9 µM), for the others: top-dose activity change, negative = inhibition, most hits filed as inhibitors; FMDV antiviral cell-based qHTS; calls by dose curve; tested in HEK293T cells; note: read-out not given here; potency is the fitted concentration of half-maximal effect; % is set by controls: 0 for no effect and ±100 for the full control effect; nearly all actives have a fitted effect of over 45% in size
# The depositor's hits bear a star; ? = inconclusive; · = no result shown; [ ] = dose if it differs, or a comment. The list is not random: actives were taken first. Their share in the collection is about 8%.
SMILES,HCMV inh,Marburg entry inh,LASV entry inh,HCV inh,SARS PLP yeast,FMDV inh
CCN(c1cccc(C)c1)S(=O)(=O)c1ccc(-c2cc(C)no2)s1,-65*,·,·,15%,-2%,-23%
CC1=NN(c2ccccc2)C(=O)/C1=C/c1cc(C)n(C2CC2)c1C,-68*,30%[46.1 µM],4%,-7%,0%,28%
CC(/C=N/n1c(C2CCCCC2)n[nH]c1=S)=C\c1ccccc1,-23,?,18µM*,-3%,-18%,-20%
O=C(NCCCN1CCCC1=O)c1ccc(Cl)c(S(=O)(=O)N2CCCCC2)c1,-33,·,·,-22%,12%,-23%
O=C(Nc1nc(-c2ccc3ccccc3c2)cs1)c1ccc(N2C(=O)CCC2=O)cc1,-71*,0%,5%,-25%,0%,?
N#C/C(=C\c1ccc(-c2cc(Cl)ccc2Cl)o1)C(=O)Nc1cccc2ncccc12,·,?,3.7µM*,·,·,·
CCc1ccc(CNC(=O)c2sc3ncccc3c2-n2c(C)ccc2C)cc1,-10,·,-13%[46.1 µM],·,·,0%
CC(=O)N1c2ccc(S(=O)(=O)NCc3ccc(Cl)cc3)cc2CC1C (centres undefined),-38,·,9%[46.1 µM],·,·,-7%
CCOC(=O)Cn1c(=O)oc2cc(S(=O)(=O)N3CCN(c4ccc(F)cc4)CC3)ccc21,-14,8%[46.1 µM],0%[46.1 µM],·,·,-24%
O=C(CC1SC(=Nc2cccc3ccccc23)N(Cc2ccccn2)C1=O)Nc1ccccc1Br (centres undefined),33,?,?,-3%,-5%,7%
O=C(/C=C\c1ccco1)Nc1nc(-c2ccc3ccccc3c2)cs1,-76*,?,-4%,?,-2%,?
Cc1cc(C(=O)C(=O)O)c(C)n1-c1ccc(Cl)cc1,-32,-7%[46.1 µM],19%[46.1 µM],8%,1%,0%
O=C(CSc1nc(=O)[nH]c2c1CCCC2)NCc1ccc(Cl)cc1,-27,·,-2%[46.1 µM],·,·,-9%
CCOC(=O)[C@]12Cc3ccccc3[C@H]1N(C(C)C)C(=O)c1cc(OC)ccc12,-97*,·,·,·,·,28µM*
CCOc1ccc(/C=C/c2nc3ccccc3n2S(=O)(=O)c2cccc(Cl)c2)cc1,-80*,?,-2%[46.1 µM],·,·,-16%
CC(C)(C)c1ccc(C(=O)Nc2ccc(CC(=O)O)cc2)o1,-74*,?,2.3µM*,-4%,10%,0.79µM*
COc1cc(OC)cc(C(=O)O/N=C(\N)c2ccccn2)c1,-61*,·,·,?,-1%,-1%
Cc1sc2ncnc(Sc3ccccc3C(=O)Nc3ccc(Br)cc3)c2c1C,-27,-18%,-19%,5.6µM*,-39%,9%
CCOC(=O)c1c(C)c(C)n(Cc2cccc(OC)c2OC)c1C,-85*,-29%,2%,?,15%,?
CCn1cc(C(=O)N2CCN(c3cccc(Cl)c3)CC2)c(=O)c2cc(S(=O)(=O)N3CCOCC3)ccc21,13,?,-15%[46.1 µM],·,·,-18%
CCOC(=O)c1cccc(NC(=O)c2cc3cc4ccc(C)cc4nc3o2)c1,27,-2%[46.1 µM],2%[46.1 µM],·,·,-19%
COc1ccc(OC)c(CCNc2nc3cnc(-c4ccccc4Oc4ccccc4)cc3n2C)c1,-15,·,·,·,·,·
COc1cc(NC(=S)NCCc2ccc(S(N)(=O)=O)cc2)c(OC)cc1Cl,-61*,·,·,-21%,0%,2%
C/C=C(\C)C(=O)O[C@H]1C[C@@]2(C)CCC(C(C)C)C2(O)CC[C@@]1(C)O (some centres undefined),·,·,·,·,·,-23%
O=C(c1cc2ccccc2oc1=O)N1CCN(c2ccc(Cl)cc2)CC1,-2,9%[46.1 µM],6%[46.1 µM],·,·,-19%
SMILES,HCMV inh,Marburg entry inh,LASV entry inh,HCV inh,SARS PLP yeast,FMDV inh
C=CCc1cccc2cc(-c3nc4ccc(C(=O)O)cc4[nH]3)c(=O)oc12,57,·,1%[46.1 µM],·,·,16µM*
CCN(CC)C(=O)Cn1c(=O)n(Cc2ccc(C(=O)NCc3ccccc3Cl)cc2)c(=O)c2ccccc21,3,?,-19%[46.1 µM],·,·,33%
CC(C)Cn1c(N)c(C(=O)CSc2ncccn2)c(=O)n(C)c1=O,-36,-21%,14%[46.1 µM],2%,-2%,-17%
CCOc1ccccc1CNC(=O)C1CCN(S(=O)(=O)c2ccc3c(ccn3C)c2)CC1,-3,·,-4%[46.1 µM],·,·,-4%
Cc1ccccc1-c1nc(CS(=O)(=O)CC(=O)NCc2cccc(Cl)c2)c(C)o1,14,-12%[46.1 µM],10%[46.1 µM],·,·,-9%
Cc1cccc(Nc2nc(N)c([N+](=O)[O-])c(N3CCC(C)CC3)n2)c1,-38,?,?,?,-77%,25µM*
CC(C)(C)c1ccc(NC(=S)NCc2cccnc2)cc1,-13,·,·,32µM*,0%,3%
COc1ccc(-n2c(=O)c3c(c4cc(OC)ccc4n3C)n(CC(=O)NCC3CCCO3)c2=O)cc1 (centres undefined),16,·,5%[46.1 µM],·,·,27%
O=C(Oc1ccc([N+](=O)[O-])cc1)C1CC(=O)N(c2ccc3c(c2)OCCO3)C1 (centres undefined),-100*,12%,-15%,27%,18%,-4%
C=CCOCCC=C1c2ccccc2[C@@H](OC)[C@@H]1C,·,-8%[14.2 µM],·,·,·,·
Cc1ccccc1NC(=O)c1cccc(S(C)(=O)=O)c1,-102*,12%[46.1 µM],6%[46.1 µM],15%,2%,7%
COc1ccccc1C1CN(CCNC(=O)c2sccc2Cl)Cc2ccccc2O1 (centres undefined),·,·,·,·,·,-6%
Cc1ccc2c(c1)c1nc3ccccc3nc1n2C,241,·,·,11µM*,-4%,36%
CC1(C)CC2CC(C)(CN2S(=O)(=O)c2ccc(C(=O)Nc3cc(S(=O)(=O)N4CCOCC4)ccc3Cl)cc2)C1 (centres undefined),18,?,?,-28%,0%,-6%
NC(=O)CC(NC(=O)Cc1cccc2ccccc12)c1ccc(NCCc2ccccc2F)c([N+](=O)[O-])c1 (centres undefined),-81*,·,·,14%,-1%,-7%
O=C(Cn1ncc(Cl)c(Cl)c1=O)NC1CCCCC1,0,·,·,2.8µM*,-30%,35µM*
COc1cc(O)cc2c1C(=O)OC(C)CCCC(=O)CCC/C=C\2 (centres undefined),-20,19%[46.1 µM],-2%,0%,22%,-26%
S=C1N(c2ccccc2)C(c2ccccc2)N2CCCN12 (centres undefined),50,-1%,18µM*,10%,3%,-11%
CCOC(=O)Cc1ccc(NC(=O)N2CCOc3ccc(C)cc32)cc1,-3,·,0%[46.1 µM],·,·,-7%
Cn1c(=N)n(CC(=O)c2ccc(Br)cc2)c2ccccc21,27,?,10µM*,6.3µM*,·,-9%
CN(Cc1ccco1)c1ccnc(-c2ccccc2C(F)(F)F)n1,·,·,·,·,·,-6%
